Experimental data reported in PubChem BioAssay (NCI).
Compounds without any hit were thinned out: in the full panel of roughly 83,000, 20% have a hit.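 48-hour exposure, single concentration, 96-well plates; percent growth endpoint where 0 means no net growth. Active: below 10.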 Activity calls are given as the source filed them.

System: PC-3 prostate
Assay: NCI-60 one-dose screen, 48 h (100 = growth as untreated, 0 = no growth, -100 = all killed)
Details: 10 µM unless noted

| Structure (SMILES) | growth |
| --- | --- |
| CC1=C(CNO)C2=C(C)C3(CC3)[C@@](C)(O)C(=O)C2=C1 | 5.59% (active) |
| COc1ccc(O)c(CNC(=O)CN2CCCC2=O)c1 | 92.1% (inactive) |
| CN1CCCCC1C(C)(O)c1ccccc1 (configuration not stated) | 82.1% (inactive) |
| COC(=O)CC[C@H](Cc1ccccc1)NC(=O)c1csc([C@@H](C[C@H](C(C)C)N(C)C(=O)[C@@H](NC(=O)[C@H]2CCCCN2C)C(C)C)OC(C)=O)n1 | 39.8% (inactive) |
| COc1ccc(N(CC(=O)NCCC[Te]c2ccccc2)C(=O)CNC(=O)OC(C)(C)C)cc1 | 8.59% (active) |
| COC(=O)[C@@H](C)C[C@H](Cc1ccccc1)NC(=O)c1csc([C@@H](C[C@H](C(C)C)N(C)C(=O)[C@@H](NC(=O)[C@H]2CCCCN2C)C(C)C)OC(C)=O)n1 | 7.77% (active) |
| COC1OC(CO)C(O)C(O)[CH]1[Hg][O]C(C)=O (configuration not stated) | 87.9% (inactive) |
| CC12CC=CCC1CCC1C2CCC2(C)C(c3ccc(=O)oc3)CCC12O (configuration not stated) | -6.92% (active) |
| O=C1C2CC=CCC2C(=O)N1SC(Cl)(Cl)Cl (configuration not stated) | 81.9% (inactive) |
| CCOC(=O)[C@@H](C)C[C@H](Cc1ccccc1)NC(=O)c1nc([C@@H](C[C@H](C(C)C)N(C)C(=O)[C@@H](NC(=O)[C@H]2CCCCN2C)C(C)C)OC(C)=O)sc1CCOCc1ccccc1 | 5.66% (active) |
| COP(=S)(N1CC1)N1CC1 | 91.9% (inactive) |
| COC(=O)[C@@H](C)C[C@H](Cc1ccccc1)NC(=O)c1nc([C@@H](C[C@H](C(C)C)N(C)C(=O)[C@@H](NC(=O)[C@H]2CCCCN2C)C(C)C)OC(C)=O)sc1C(C)C | 21.2% (inactive) |
| COC(=O)[C@@]1(O)C[C@H]2O[C@]1(C)n1c3ccccc3c3c4c(c5c6ccccc6n2c5c31)C(=O)NC4 | -50.3% (active) |
| N/C(=N\N=C\c1ccc(-c2ccccc2)cc1)N[N+](=O)[O-] | 29.8% (inactive) |
| COc1ccc([As]=[As]c2ccc(OC)c(NCS(=O)(=O)O)c2)cc1NCS(=O)(=O)O (configuration not stated) | 32.5% (inactive) |
| C1CCC([PH+](C2CCCCC2)C2CCCCC2[PH+](C2CCCCC2)C2CCCCC2)CC1.O=C(C1[CH-]CCCC1)C1CCCC[N-]1.[Au] (configuration not stated) | -6.85% (active) |
| O=P1(NCCCl)OCCCN1CCCl (configuration not stated) | 93.7% (inactive) |
| O=C([O][Hg][c]1ccccc1)c1ccccc1 | 35.4% (inactive) |
| CC(CO)NC1CCCCC1 (configuration not stated) | 105% (inactive) |

| Structure (SMILES) | growth |
| --- | --- |
| C[C@@]12CC=C3c4nc(Nc5cccc(O)c5)sc4CC[C@]3(C)[C@H]1CC[C@]1(C)C(=O)CC[C@@H]21 | 28.1% (inactive) |
| COC(=O)[C@@H](C)C[C@H](Cc1ccccc1)NC(=O)c1csc([C@@H](C[C@H](C(C)C)N(C)C(=O)[C@@H](NC(=O)[C@H]2CCCCN2C)c2ccc(F)cc2)OC(C)=O)n1 | 15.8% (inactive) |
| OCCCCCNC1CCCCC1 | 101% (inactive) |
| COc1cc(/C=C/[N+](=O)[O-])c([N+](=O)[O-])cc1OC | 51.5% (inactive) |
| NC(CCl)CCl | 104% (inactive) |
| O=[N+]([O-])CC(c1ccccc1Cl)c1c(-c2ccccc2)[nH]c2ccccc12 (configuration not stated) | 31.6% (inactive) |
| C#Cc1ccc2c(c1)C(c1ccccc1)=NCC(=O)N2C | 54.4% (inactive) |
| CN(C)C(=O)Oc1ccccc1 | 94.8% (inactive) |
| OCCNC(Cc1ccccc1)c1ccc2c(c1)OCO2 (configuration not stated) | 73.1% (inactive) |
| Nc1ccc2c(c1)Cc1cc(Br)ccc1-2 | 89.6% (inactive) |
| C#Cc1ccc2c(c1)C(c1ccccc1F)=NCC(=O)N2C | 55.8% (inactive) |
| O=C([O][Hg][CH2]C1OCCOC1[CH2][Hg][O]C(=O)c1ccccc1)c1ccccc1 (configuration not stated) | 70.5% (inactive) |
| C[C@@H]1O[C@@H](O[C@H]2C[C@@H](O)[C@]3(CO)C4C(CC[C@]3(O)C2)[C@@]2(O)CC[C@H](C3=CC(=O)OC3)[C@@]2(C)C[C@H]4O)[C@H](O)[C@H](O)[C@H]1O (some centres not stated) | 6.86% (active) |
| CC1=C(CN)C2=C(C)C3(CC3)[C@@](C)(O)C(=O)C2=C1 | 88.3% (inactive) |
| COC(C(=O)[C@@H](O)[C@@H](C)O)[C@@H]1Cc2cc3cc(O[C@H]4C[C@@H](O[C@H]5C[C@@H](O)[C@H](O)C(C)O5)[C@H](O)C(C)O4)c(C)c(O)c3c(O)c2C(=O)[C@H]1O[C@H]1C[C@@H](O[C@H]2C[C@@H](O[C@H]3C[C@@H](O)[C@@H](O)C(C)O3)[C@@H](O)C(C)O2)[C@H](O)C(C)O1 (some centres not stated) | 21.6% (inactive) |
| C[C@]12CC[C@@H]3c4ccc(Oc5nc(N6CC6)nc(N6CC6)n5)cc4CC[C@H]3[C@@H]1CCC2=O | 53.8% (inactive) |
| CC(=O)Nc1ccc(NC(=O)c2ccc([As](O)O)cc2)cc1 | 100% (inactive) |
| CCC(C)(C)[C@H](NC(=O)[C@H]1CCCCN1C)C(=O)N(C)[C@H](C[C@@H](OC(C)=O)c1nc(C(=O)N[C@@H](Cc2ccccc2)C[C@H](C)C(=O)O)cs1)C(C)C | 24.9% (inactive) |
